Experiment [1] relates to CRL-7250. Briefly: Cytotoxic Profiling of Annotated Libraries Using Quantitative High-Throughput Screening (AID 1296008). Also: potency is read from the fitted curve at half-maximal effect. As to max response: % is scaled to controls: 0 for no effect and ±100 for the full control effect. Conditions: Five cell lines viability, CellTiter-Glo ATP luminescence, 48-72 h; max response: active compounds read low. Summed up: (§1)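 Cytotoxicity was measured as CellTiter-Glo ATP luminescence, read after 10 min at room temperature. Compound treatment of the cells lasted 48 or 72 hr at 37 degrees Celsius in a qHTS format.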
Background: In ATP-based viability assays light output follows the ATP content of the culture.

The next experiment deals with HEK293. The experiment is described as above. The note with it: Five cell lines viability, CellTiter-Glo ATP luminescence, 48-72 h; max response: active compounds read low. Summed up:
as §1

Experiment [2] concerns HaCat. Described as above. Conditions: Five cell lines viability, CellTiter-Glo ATP luminescence, 48-72 h; max response: active compounds read low. Summed up: as §1
A further experiment has as its system KB-3-1. Described as above. The note with it: Five cell lines viability, CellTiter-Glo ATP luminescence, 48-72 h; max response: active compounds read low. Summed up: as §1
The next experiment deals with NIH3T3. The description is as above. Conditions: Five cell lines viability, CellTiter-Glo ATP luminescence, 48-72 h; max response: active compounds read low. Summed up: as §1
A further experiment has as its system MCC-13. Briefly: qHTS assay to identify novel small-molecules to repurpose for Merkel cell carcinoma treatment (AID 1296009). The note with it: MCC and control cell lines, CellTiter-Glo viability, 72 h; series mostly up to 46 µM. Summed up: (§2)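 Cell viability, measured as CellTiter-Glo luminescence, was normalized between DMSO and no-cell wells. The cells had been exposed to 8- or 11-point compound dilutions for 72 hr at 37 degree celsius.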
On the technique in general: qHTS replaces the single test concentration by a dilution series.

The test system of a further experiment is W2. The experiment can be described thus: qHTS profiling for inhibitors of Plasmodium falciparum proliferation (AID 504749). Also: potency is read from the fitted curve at half-maximal effect. Conditions: P. falciparum in erythrocytes, SYBR Green DNA, 72 h; series mostly up to 28.7 µM. Summed up:
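SYBR Green fluorescence of parasite DNA, read after lysis and overnight dark incubation, measured growth over 72 h in erythrocyte culture at 0.3% parasitemia and 2.5% hematocrit. Data normalised to DMSO and 0.29 uM artemisinin, with plate-drift correction.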

For experiment [3], the system named is CRL-7250. Briefly: qHTS assay to identify novel small-molecules to repurpose for Merkel cell carcinoma treatment (AID 1296009). Conditions: MCC and control cell lines, CellTiter-Glo viability, 72 h; at 44.8 µM (top of the series) unless noted. Summed up: as §2
For experiment [4], the system named is HACAT. Described as above. The note with it: MCC and control cell lines, CellTiter-Glo viability, 72 h; at 44.8 µM (top of the series) unless noted. Summed up:
as §2

The subject of the next experiment is HEK293T. The description is as above. Conditions: MCC and control cell lines, CellTiter-Glo viability, 72 h; at 44.8 µM (top of the series) unless noted. Summed up: as §2

Values joined by “and” are separate entries in the source; they are usually repeats but may differ in a detail not shown here. Equal values may be shown once. Inconclusive results are not listed. A number with no mark means an inactive call. Active and inactive are the calls of the source. Calls follow the shape of the dose curve; as a rule, active = well fitted inhibition curve with a large enough effect; inconclusive = small, poorly fitted or top-dose-only effect; inactive = flat fitted curve, though single readings scatter.
Also: nearly all actives have a fitted effect of over 60% in size.

On to `COc1c2c(cc3c1OCO3)CCN(C)C2`, for which the max response in the experiment on CRL-7250 [1] is -2.93%; with HEK293 it was -25.2%; in the experiment with HaCat [2], -2.59%; with KB-3-1 it was 5.77%; with NIH3T3 it was -8.45%. Also, in the experiment with MCC-13, the compound was classed as inactive.
In the case of `Clc1ccc(C(c2ccc(Cl)cc2)C(Cl)(Cl)Cl)cc1`, the Potency in the experiment with W2 was 6010 nM (active). Also, the max response with CRL-7250 [1] was -9.96%; in the experiment on HEK293, -19.8%; in the experiment on HaCat [2], 1.96%; with KB-3-1, -11.6%; in the experiment with NIH3T3, -6.38%. Moreover, the call in the experiment with MCC-13 was inactive.
Consider `CC(C)(N)Cc1ccccc1Cl`, for which the result in the experiment with CRL-7250 [1], in the experiment with HEK293, in the experiment with HaCat [2], with CRL-7250 [3], in the experiment with HACAT [4] and in the experiment on HEK293T was inactive. In addition, the compound was called inactive with MCC-13. Besides, the max response in the experiment on NIH3T3 was -1.53%.
As to `CC(=O)C1CCOC1=O` (stereo not drawn), the call in the experiment on CRL-7250 [1], in the experiment on HEK293, with HaCat [2], in the experiment with NIH3T3, in the experiment on CRL-7250 [3] and in the experiment on HACAT [4] was inactive. In addition, the call in the experiment on HEK293T and in the experiment on MCC-13 was inactive.
As for `CCN(CC)C(=O)[C@@H]1C=C2c3cccc4[nH]cc(c34)C[C@H]2N(C)C1`, the max response with CRL-7250 [1] was -10.2%; with HaCat [2], 1.44%; in the experiment on KB-3-1 it was 1.43% and -14.9%. The Potency in the experiment with HEK293 is 80000 nM (active). For the same compound, the outcome with MCC-13 was inactive.
For the compound `COP(=S)(OC)Oc1ccc(SC)c(C)c1`, the Potency entry in the experiment with W2 was “inactive”. Also, the max response was -0.812% in the experiment with CRL-7250 [1]; -0.0428% with HEK293; -0.754% in the experiment on HaCat [2]; -16.5% in the experiment with KB-3-1; -0.878% with NIH3T3. Further, the compound was called inactive with MCC-13.
As for `C=C(C)[C@H]1CN[C@H](C(=O)O)[C@H]1CC(=O)O`, the Potency result in the experiment on W2 was “inactive”. The max response is 1.07% in the experiment with CRL-7250 [1], 0.123% in the experiment on HEK293 and 4.34% in the experiment on KB-3-1. In addition, the outcome in the experiment with HaCat [2], in the experiment with NIH3T3, in the experiment with HACAT [4] and in the experiment with MCC-13 was inactive.
On to `CCC1(CC)C(=O)C=CNC1=O`, for which the Potency entry in the experiment on W2 was “inactive”. The max response in the experiment on CRL-7250 [1] was -2.85%; with HEK293, 4.85%; in the experiment on HaCat [2], -9.12%; in the experiment with KB-3-1, -0.338%; in the experiment with NIH3T3, 1.41%. Besides, the compound was called inactive with MCC-13.
For `COc1cccc2c1C(=O)c1c(O)c3c(c(O)c1C2=O)C[C@@](O)(C(=O)CO)CC3OC1CC(N2CCOC(OC)C2)C(O)C(C)O1` (stereo partly drawn), the Potency with CRL-7250 [1] is 16.8 nM (active); in the experiment on HEK293 it was 11.9 nM (active); in the experiment on HaCat [2], 21.1 nM (active); with NIH3T3 it was 6.7 nM (active).
As for `C[C@H](N)C(=O)c1ccccc1`, the max response in the experiment on CRL-7250 [1] was -38.6%; in the experiment on HEK293, -0.637%; in the experiment with HaCat [2] it was -26.7%; in the experiment on KB-3-1, -7.79% and 0.534%; with NIH3T3 it was -1.01%. Moreover, the compound was called inactive in the experiment with MCC-13.
Take `COP(=S)(OC)Oc1ccc(S(=O)(=O)N(C)C)cc1`: in the experiment with W2, the Potency entry was “inactive”. Further, the max response with CRL-7250 [1] was 4.64%; with HEK293 it was -6.52%; in the experiment on HaCat [2], -5.18%; with KB-3-1 it was -10.7%; with NIH3T3, -0.737%. Moreover, the outcome in the experiment on MCC-13 was inactive.
As to `CN1C(=O)COc2c(C(=O)NC3CN4CCC3CC4)cc(Cl)cc21` (stereo not drawn), the Potency result in the experiment on W2 was “inactive”. Further, the max response is -5.92% in the experiment on CRL-7250 [1]; -5.69% and -2.96% in the experiment on HEK293; -0.711% and 2.67% in the experiment on HaCat [2]; 2.45% in the experiment on KB-3-1; -0.6% and 1.75% with NIH3T3. Besides, the compound was classed as inactive with MCC-13.
Turning to `O=C(O)c1ccc(=O)[nH]c1`, the call in the experiment with CRL-7250 [1], in the experiment with HaCat [2], in the experiment on NIH3T3, in the experiment with CRL-7250 [3], with HACAT [4] and in the experiment with MCC-13 was inactive. Also, in the experiment on HEK293, the max response is -0.0722%.
On to `O=C1CN=C(c2ccccc2)c2cc([N+](=O)[O-])ccc2N1`, for which the Potency entry in the experiment with W2 is “inactive”. Moreover, the max response in the experiment on HEK293 is -13.4%; in the experiment on KB-3-1, 3.93%; in the experiment on NIH3T3, -0.271%. Also, the outcome in the experiment on HaCat [2], with HACAT [4] and with MCC-13 was inactive.
As for `CC(Cc1ccccc1)N(C)Cc1ccco1` (stereo not drawn), the values for the max response with CRL-7250 [1], in the experiment on HEK293 and in the experiment with NIH3T3 were -3.65%, -5.17% and -7.67%, respectively. Further, the compound was classed as inactive in the experiment with HaCat [2], with HACAT [4] and with MCC-13.
As to `COC(=O)C(Cl)C(=O)OC`, the max response with CRL-7250 [1] was -1.36%; in the experiment on KB-3-1 it was -12.1%; in the experiment on NIH3T3, -7.3%. Besides, the call with HEK293, in the experiment with HEK293T and in the experiment on MCC-13 was inactive.
For `Nc1nc(N)nc(NC2CC2)n1`, in the experiment with W2, the Potency entry is “inactive”. Besides, the max response in the experiment on CRL-7250 [1] is -14.4%; in the experiment on HEK293 it was -46.2%; in the experiment with KB-3-1, 8.79%; with NIH3T3, -2.48%. Besides, the call with MCC-13 was inactive.
As to `CCCCCCC(=O)CCCCCC/C=C/C[C@@H](O)[C@H](O)[C@@](N)(CO)C(=O)O`, the max response is -1.04% in the experiment with CRL-7250 [1]; -0.716% with HEK293; 4.21% and -11.8% in the experiment with KB-3-1; 0.482% in the experiment on NIH3T3. For the same compound, in the experiment with MCC-13, the outcome was inactive.
On to `C=CCC1(C(C)CC)C(=O)NC(=O)NC1=O` (stereo not drawn), for which the call in the experiment on CRL-7250 [1], in the experiment on NIH3T3, in the experiment with CRL-7250 [3] and with MCC-13 was inactive. In addition, the max response was 4.61% in the experiment on HEK293 and 2.69% with HaCat [2].
Consider `C[C@]12CC[C@H]3[C@@H](CCC4=CC(=O)CC[C@@H]43)[C@@H]1CC[C@@H]2OC(=O)CCc1ccco1`, for which the figures for the max response in the experiment with CRL-7250 [1] and with NIH3T3 were -3% and -2.06%, respectively. In addition, the compound was called inactive in the experiment with HaCat [2], with HACAT [4] and in the experiment with MCC-13.
Turning to `CN1CC[C@]23c4c5ccc(O)c4O[C@H]2[C@@H](O)C=C[C@H]3[C@H]1C5`, the max response in the experiment on CRL-7250 [1] is -11.3%; in the experiment with KB-3-1 it was -4.72%; in the experiment on NIH3T3, -4.09%. Also, the call with HaCat [2] and in the experiment with MCC-13 was inactive. Moreover, the outcome in the experiment with HACAT [4] is “inactive [at 92 µM]”.
Take `O=[N+]([O-])O[C@H]1CO[C@H]2[C@@H]1OC[C@H]2O[N+](=O)[O-]`: the max response with CRL-7250 [1] is -11.3%; with HEK293, 1.42%; with NIH3T3, -0.157%. The call with MCC-13 was inactive.
